About 83,000 compounds went through this panel and 20% of them were active in at least one assay; those are over-represented in the sample as a whole.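 Cell lines were cultured in 96-well plates, exposed to a single compound concentration, and assessed for percent growth 48 hours later.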 A number with no mark means an inactive call. Active and inactive are the calls of the source. The calls were made as follows: active = growth percent below 10; inactive = the rest.
Each compound was assayed on A549/ATCC NSCLC (assay: NCI-60 one-dose screen, 48 h (100 = growth as untreated, 0 = no growth, -100 = all killed)). Details: 10 µM unless noted.

Q: How did the growth turn out when `O=c1ccc(N=Nc2ccccc2)ccc1Cl` was run?
A: 103%

Q: With `CCCCCCn1c(-c2ccc(C(=O)O/N=C(\N)c3ccc(OC)cc3)cc2)nc(-c2ccccc2)c1-c1ccccc1` as the compound, how does the growth read?
A: -33.9% (active)

Q: For `COc1ccc(C(=O)C[C@]2(O)C(=O)Nc3c(Cl)ccc(Cl)c32)cc1`, which growth is on record?
A: 53.4%

Q: With `CCCCOc1nc2c(C)cccc2cc1-c1cc(-c2ccc(Cl)cc2)nc(-c2ccc(Cl)cc2)c1` as the compound, how does the growth read?
A: 101%

Q: With `CSc1ncccc1C(=O)OCC(=O)Nc1oc(C)c2c(C)n[nH]c(=O)c12` as the compound, how does the growth read?
A: 103%

Q: How did the growth turn out when `O=C(Oc1cccc2ccccc12)Oc1cccc2ccccc12` was run?
A: 107%

Q: With `COC(=O)[C@H](C)NC(=O)NC(=O)NC(=O)CI` as the compound, how does the growth read?
A: 96.4%

Q: With `C[C@H](C(=O)Nc1ccc(S(N)(=O)=O)cc1)S(=O)(=O)c1ccccc1` as the compound, how does the growth read?
A: 102%

Q: How did the growth turn out when `c1ccc2c(c1)Nc1ccncc1S2` was run?
A: 100%

Q: For `COc1ccc(C2CC(c3ccc(Nc4ccnc5cc(Cl)ccc45)cc3)=NN2C=O)cc1` (configuration not stated), which growth is on record?
A: 64.3%

Q: Which growth does the source give for `O=C(CS(=O)c1oc(-c2cccs2)nc1S(=O)(=O)c1ccc(Br)cc1)c1ccccc1` (configuration not stated) here?
A: 96.6%

Q: For `O=C(N=c1oc2ccccc2cc1-c1cc2ccccc2[nH]1)Nc1ccc(Cl)cc1`, which growth is on record?
A: 96.1%

Q: `CCc1cccc2c3c(sc12)C(c1ccc(F)cc1)C(C#N)=C(N)O3` (configuration not stated) was tested. Which growth did it give?
A: 31.9%

Q: Which growth does the source give for `C/C(=C\C(=O)c1ccc(Cl)cc1)c1ccc(Cl)cc1` here?
A: 95.2%

Q: Which growth does the source give for `COc1cc(/C=C/c2ccccc2)cc(OC)c1` here?
A: 95.4%

Q: For `O=C(Nc1ccc(I)cc1F)c1cc(I)ccc1O`, which growth is on record?
A: 10.9%

Q: Which growth does the source give for `CCOc1cccc(NC2=C(Br)C(=O)C(C)=C(C)C2=O)c1` here?
A: 103%

Q: Which growth does the source give for `Cc1nc(S(=O)(=O)c2ccccc2)c(S(=O)(=O)Cc2ccc([N+](=O)[O-])cc2)o1` here?
A: 97.6%

Q: `Nc1nc(Cl)cc(=O)n1Cc1ccccc1` was tested. Which growth did it give?
A: 94.6%

Q: Which growth does the source give for `Oc1ccc(C#CCOc2ccccc2)cc1CNCCN(Cc1ccccn1)Cc1ccccn1` here?
A: 8.12% (active)

Q: How did the growth turn out when `c1ccc(Nc2cc(-c3cccnc3)[nH]n2)cc1` was run?
A: 93.3%

Q: How did the growth turn out when `CNCCCNc1nc2ccccc2c2c(=O)c3cc(OC)ccc3sc12` was run?
A: 76.1%

Q: For `Cc1nc2ccccc2n1CC1C(=O)NC(=O)NC1=O`, which growth is on record?
A: 96.4%

Q: How did the growth turn out when `COc1ccc(OC)c(/C=C/C(=O)N/N=C/c2ccc(Cl)cc2)c1` was run?
A: 27.8%

Q: How did the growth turn out when `Cc1ccc(S(=O)(=O)Oc2ccc(NC(=O)c3ccc(Cl)cc3)cc2)cc1` was run?
A: 95%

Q: How did the growth turn out when `Nc1nn(C(=O)Nc2ccc(Cc3ccccc3)cc2)c2ccc(Cl)cc12` was run?
A: 38.3%

Q: For `CC(=O)CC[C@H]1C(=O)N[C@@H](C(C)C)C(=O)N[C@@H](Cc2cc(O)cc(F)c2)C(=O)N2CCC[C@H](N2)C(=O)O[C@H](/C(C)=C/C=C/C(=O)OC(C)(C)C)C/C=C/C=C/[C@H](O)[C@H](C)[C@H]1O`, which growth is on record?
A: 49.9%

Q: `Cn1cc(-c2cc3ncnc(Nc4ccc(CC(=O)Nc5cc(C(C)(C)C)nn5C)cc4)c3s2)cn1` was tested. Which growth did it give?
A: 42.1%

Q: `Oc1c(I)cc(I)cc1CNCCCN(Cc1ccccn1)Cc1ccccn1` was tested. Which growth did it give?
A: -51.8% (active)

Q: How did the growth turn out when `COc1ccc(/C=C2\Oc3cc(OCCN4CCC(Cc5ccccc5)CC4)ccc3C2=O)cc1OC` was run?
A: 86.7%

Q: For `CC[C@H](C)C(=O)O[C@H]1CCC=C2C=C[C@H](C)[C@H](CC[C@@H]3CC=CC(=O)O3)[C@H]21`, which growth is on record?
A: 85.6%

Q: For `Cc1cccc2c(=O)c3c(sc12)c(NCc1ccccc1)nc1ccccc13`, which growth is on record?
A: 92%

Q: Which growth does the source give for `COc1cc(C2CC(c3ccc(N(C)C)cc3)=NN2C(C)=O)cc(OC)c1OC` (configuration not stated) here?
A: 51.2%

Q: Which growth does the source give for `CCCCCCNC(=O)Oc1ccc(/C(=C(\C)c2ccc(Cl)cc2)c2ccc(OCCCN(C)C)cc2)cc1` here?
A: 63.5%

Q: How did the growth turn out when `N[C@@H](Cc1ccccc1)[C@@H](O)C(=O)NCc1ccc(F)cc1` was run?
A: 104%

Q: With `COC(=O)/C=C1\S/C(=N\Nc2ccc([N+](=O)[O-])cc2[N+](=O)[O-])N(C2CCCCC2)C1=O` as the compound, how does the growth read?
A: 87.6%

Q: How did the growth turn out when `O=C(O)c1cn(C2CC2)c2cc(N3CCN(C(=O)Nc4nc(-c5ccccc5)cs4)CC3)c(F)cc2c1=O` was run?
A: 7.93% (active)

Source: PubChem BioAssay (NCI)
